Shown are actives, neighbours in structure and some others; about 13% of the full set was active somewhere.
USP10 inh = human USP10 deubiquitinase inhibition | hit rate 1.1% among 47,000 | inhibition, % at 20 µM | purified USP10, Ub-rhodamine fluorescence, 60 min | Q14694
USP8 inh = inhibitors of human USP8 deubiquitinase; P40818; inhibition, % at 20 µM; AID 1645853; hit rate 4.2% among 47,000; purified USP8, Ub-rhodamine cleavage fluorescence, 30 min
USP28 block = blocks human USP28 ubiquitin-rhodamine cleavage. Q96RU2. purified USP28, Ub-rhodamine cleavage fluorescence, 30 min. inhibition, % at 25 µM. hit rate 3% among 47,000. AID 1645857
USP17 inh = human USP17-like deubiquitinase inhibition; A8MUK1; purified USP17, Ub-rhodamine cleavage fluorescence, 3 h; inhibition, % at 50 µM; hit rate 6.5% among 47,000; AID 1645855
USP30 block = human USP30 deubiquitinase inhibition. Q70CQ3. purified USP30, Ub-rhodamine cleavage fluorescence. inhibition, % at 25 µM. hit rate 5.3% among 47,000
Each line names hits and unclear results; the compound was inactive in the other large screens. No stated cut-off is given here; in the data, active means inhibition above about 30%; inactive means the rest.

COc1ccccc1CN1CCC([C@@H]2C[C@H](C(F)(F)F)n3ncnc3N2)CC1	USP30 block 31
CCc1cc2c(NCc3cccnc3)nc(C)nc2s1	none
Cc1ccc(NC(=O)c2nnc(C3CCCN3C(=O)C3CCC3)s2)cc1 (stereo unspecified)	USP30 block 33
COc1ccc(/C=C(/C#N)c2c[nH]c3ccccc23)cc1	none
CC(Nc1ccccc1Oc1ccccc1)C(=O)N1CC(=O)Nc2ccccc21 (stereo unspecified)	USP28 block 37
COc1ccccc1NC(=O)NCCc1cn(C)c2ncccc12	USP28 block 37
Cc1nn(-c2ccccc2)c(N2CCCC2)c1/C=C(\C#N)c1nc2ccccc2s1	none
COc1cccc(C(=O)NCC(=O)Nc2nc3ccccc3[nH]2)c1	USP17 inh 59
O=C(Nc1ccccc1-c1nc(-c2ccccn2)no1)c1cc(Cl)ccc1Cl	USP8 inh 83, USP28 block 44, USP17 inh 56, USP30 block 60
COC(=O)CC1CC23OC2(C(=O)c2c(O)cccc2C3=O)C(C)O1 (stereo unspecified)	USP17 inh 65
O=C(NCc1ccc(Cl)cc1)Nc1cccc2ccccc12	USP8 inh 95.2, USP17 inh 67.9, USP30 block 34.6
CCc1nc2c(NC(=O)NC3CCCCC3)cccn2n1	USP8 inh 32
Cc1c(C(=O)Nc2cccc(C(F)(F)F)c2)cnn1-c1ccccn1	USP17 inh 55.2
O=C(Cc1cccc2ccccc12)NCc1ccc(F)cc1	none
Cc1cccc(S(=O)(=O)Nc2ccc(N3CCN(C)CC3)c(C(=O)O)c2)c1	USP8 inh 89
CCN1CCC2(CC1)NC(=O)N(C1CCCN(C(=O)Cc3cccc(C)c3)C1)C2=O (stereo unspecified)	none
COc1c(O)c(O)c2c(=O)cc(-c3ccc(O)cc3)oc2c1OC	USP28 block 40, USP17 inh 67
Cc1oc(-c2ccccc2F)nc1CS(=O)(=O)CC(=O)NCc1ccccc1Cl	USP17 inh 45.5
Cn1nc(C(=O)N2CCN(c3ccccn3)CC2)c2c1-c1ccsc1CC2	none
Nc1cc(C2CCN(C(=O)CCCc3ccccc3)CC2)no1	none (no result: USP28 block, USP30 block)
COc1cccc(-n2ccc(=O)c(-c3nc(-c4ccccc4Cl)no3)n2)c1	USP8 inh 68, USP28 block 41, USP30 block 66 (no result: USP17 inh)
O=C(NCc1ccccn1)C1CCN(c2cc(N3CCCCC3)ncn2)CC1	none
COCCN1C(=O)C[C@@H]2[C@H]1CCN2C(=O)c1cncc(C)c1	USP30 block 31
CC(C)N1CC[C@@H]2[C@H]1C(=O)NC[C@H](CCC(=O)N1CCN(c3ccccn3)CC1)N2C	USP8 inh 62, USP28 block 42, USP30 block 39
CCOC(=O)C1CCN(C(=O)c2ccc3c(c2)NC(=O)C2CCCN32)CC1 (stereo unspecified)	USP8 inh 92.9, USP17 inh 73.2
Cc1nc(C(=O)N[C@@H](C)C(=O)NCc2ccc3c(c2)OCO3)cc2c1[nH]c1ccccc12	USP17 inh 57.0
COc1ccc(-c2cn(-c3ccc(SC(F)F)cc3)c3[n+]2CCC3)cc1OC	USP30 block 30
COc1ccc(C(=O)Nc2cc3c4c(c2)CC(=O)N4CCC3)cc1	USP28 block 49.4
CCOc1ccc(-c2nc(NC(=O)c3cnccn3)sc2C)cc1	none
Cc1cccc(NC(=O)c2nc3c(=O)[nH]c4cc(C)ccc4n3n2)c1	USP17 inh 34.7
Cc1cc(N2CCN(c3ncccn3)CC2)nc2ccc(NC(=O)c3ccco3)cc12	USP28 block 68, USP17 inh 67, USP30 block 58
CCCCCCCc1cc(O)cc(O)c1	USP28 block 77
Cc1sc2ncn3c(=O)n(CC(=O)Nc4ccc(F)c(Cl)c4)nc3c2c1C	USP17 inh 53
O=C(Nc1ccc2c(c1)OCO2)C1CCN(C(=O)c2ccc3n[nH]nc3c2)CC1	USP8 inh 35.6, USP28 block 45.0
CC(NC(=O)[C@H](C)NC(=O)C1CCN(C(=O)[C@H](Cc2ccccc2)NC(=O)OC(C)(C)C)CC1)c1ccccc1 (stereo partly specified)	none
C[C@]12C[C@@H](Cc3ccccc3)N(C(=O)c3cccc(Cn4cncn4)c3)[C@H]1CCCC(=O)N2	none
CCc1ccc(N2CC(C(=O)OCc3cc(=O)oc4c(C)c(C)ccc34)CC2=O)cc1 (stereo unspecified)	USP17 inh 30.9, USP30 block 45.0
O=C(Nc1ccc2c(c1)OCCO2)C1CCC(Cn2cnc3ccccc3c2=O)CC1 (stereo unspecified)	USP10 inh 50.9, USP28 block 92.5
COc1ccc(NC(=O)CSc2cn(CC(=O)N3CCCCCC3)c3ccccc23)cc1OC	none
COc1ccc2ncc(S(=O)(=O)c3ccccc3)c(N3CCCCCC3)c2c1	none
COc1cccc(CC(=O)NC(CCSC)c2nc3ccccc3[nH]2)c1 (stereo unspecified)	none
CC(=O)c1cccc(NC(=O)C(=O)c2cn(CC(=O)N3CCOCC3)c3ccccc23)c1	none
O=C(CCn1c(=O)c2ccccc2n(Cc2ccccc2F)c1=O)N1CC=C(c2ccccc2)CC1	none
COc1cc(O)c2c(=O)cc(C)oc2c1CC=C(C)C	USP17 inh 38, USP30 block 31
CCC(Sc1cccc(NC(=O)C2CCCCC2)c1)C(=O)Nc1cc([N+](=O)[O-])ccc1C (stereo unspecified)	USP8 inh 62.7
CCc1ccc(OCC(=O)Nc2cccc(-c3nc4ccccc4s3)c2)cc1	USP30 block 36
COc1ccc(-c2nnn(Cc3ccc(-c4ccccc4)cc3)n2)cc1OC	none
CS(=O)(=O)c1cccc(N2CCN(Cc3cccnc3)C2=O)c1	none
CNC(=O)N1CCCC1c1nnc(C(=O)Nc2ccc(F)c(F)c2)s1 (stereo unspecified)	none
Cc1cc(C2CCCN2S(=O)(=O)c2ccc(F)c(Cl)c2)on1 (stereo unspecified)	none
Cc1ccc2nc(-c3ccccc3O)c(Nc3ccc(Cl)cc3)n2c1	USP8 inh 76
O=C(Nc1cc2c3c(c1)CC(=O)N3CCC2)c1ccc([N+](=O)[O-])cc1	none
N#Cc1ccccc1OCC(=O)NC1CCCc2ccccc21 (stereo unspecified)	none
CCOc1ccc2nc(NCCc3ccc(Cl)cc3Cl)sc2c1	USP28 block 44
O=C(c1ccccc1)N(Cc1ccccn1)c1nc2ccc(F)cc2s1	none
COc1ccc(-c2c(C)nc3c(-c4ccsc4)cnn3c2N)cc1	USP8 inh 32
O=C1CN(Cc2ccccc2)S(=O)(=O)c2ccccc2N1Cc1ccccc1F	none
Cc1cc(OCC(=O)Nc2cccc(C#N)c2)nc(N2CCCCC2)n1	none
O=C(CCc1ccc(S(=O)(=O)N2CCOCC2)cc1)Nc1ccc2c(c1)OCO2	none
CCCCOc1ccc(C(=O)Oc2ccc(-n3cnnn3)cc2)cc1	USP8 inh 33
CCCN1CNc2c(c(=O)[nH]c(=O)n2-c2ccc(F)cc2)C1	none
CC(C)c1cc(C(=O)Nc2ccc(Oc3ccccc3)cc2)nn1C1CCS(=O)(=O)C1 (stereo unspecified)	none

High-throughput results from PubChem BioAssay.
